# Compound activity from PubChem BioAssay.
# sEH inh = blocks human soluble epoxide hydrolase activity; 91,000 tested, 0.34% active; recombinant human sEH enzymatic activity assay; P34913; inhibition, % at 2 µM; in the data active = inhibition above about 80%
# CYP2C19 inh = inhibitors of human CYP2C19 | P33261 | CYP2C19 Supersomes, luciferin-H EGE luminescence, 30 min | inhibition, % at 5 µM | 96,000 tested, 21% active | AID 778;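 active = CYP2C19 inhibition above a set limit at 5 µM in the primary screen, cut at about 50% in these data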
# Target sequence (P33261 whole entry, looked up): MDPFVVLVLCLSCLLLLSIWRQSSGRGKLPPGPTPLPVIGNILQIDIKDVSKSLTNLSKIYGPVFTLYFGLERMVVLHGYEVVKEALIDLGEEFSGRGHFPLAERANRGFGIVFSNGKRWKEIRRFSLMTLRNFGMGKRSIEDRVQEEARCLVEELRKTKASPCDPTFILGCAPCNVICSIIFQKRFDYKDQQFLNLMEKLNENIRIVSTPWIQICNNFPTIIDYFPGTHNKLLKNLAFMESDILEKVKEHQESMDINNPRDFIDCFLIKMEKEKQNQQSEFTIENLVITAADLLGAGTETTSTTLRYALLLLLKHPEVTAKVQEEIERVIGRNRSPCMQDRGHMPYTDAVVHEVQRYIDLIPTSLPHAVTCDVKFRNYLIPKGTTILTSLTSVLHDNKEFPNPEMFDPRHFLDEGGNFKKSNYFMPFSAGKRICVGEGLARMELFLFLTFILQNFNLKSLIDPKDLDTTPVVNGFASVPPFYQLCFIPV
# sEH act = activators of human soluble epoxide hydrolase | AID 717 | activation, % at 2 µM | purified human sEH enzymatic activity, activator screen | 91,000 tested, 0.04% active; in the data active = activation above about 37%
# CYP2C19 activ = increases human CYP2C19 enzyme activity. P33261. recombinant CYP2C19, luciferin-H EGE luminescence; hits give high values; 0 = fully inhibited enzyme, 1 = untreated enzyme. activation factor at 5 µM. 96,000 tested, under 10 active. AID 1025;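 active = activation factor of at least 2 at 5 µM in the primary screen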
# CYP2C9 act = increases human cytochrome P450 2C9 activity | recombinant CYP2C9, luciferin-H conversion, luminescence; hits give high values; factor 1 = untreated enzyme, 0 = blocked | 96,000 tested, 1.4% active | P11712 | activation factor at 5 µM | AID 1024;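 active = activation factor of 2 or more for CYP2C9 at a 5 µM dose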
# CYP2C9 inhib = human CYP2C9 inhibition; P11712; CYP2C9 Supersomes, luciferin-H conversion, luminescence; inhibition, % at 5 µM; 96,000 tested, 20% active; AID 777;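 active = blocking of liver enzyme CYP2C9 beyond about 50% at 5 µM, limit read from the data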
# Numbers stand for hits; n = inactive; x = no result given. An excerpt weighted towards active compounds, which were near 27% of everything screened.
SMILES,sEH inh,CYP2C19 inh,sEH act,CYP2C19 activ,CYP2C9 act,CYP2C9 inhib
c1ccc(-c2cc3c(N4CCOCC4)ncnc3s2)cc1,x,79,x,n,n,n
COC(=O)[C@H](CC(C)C)NC(=O)NC1CCCCC1C (stereo not given in full),n,n,n,n,n,n
COc1ccc(OC)c(S(=O)(=O)N2c3cc(F)ccc3CCC2C)c1 (stereo not given),n,88,n,n,n,61
CCCCOC(=O)Nc1cc(C)c(Cl)cc1OC,n,n,n,n,n,n
CSc1cccc(NC(=O)C2CCN(S(=O)(=O)c3ccc(F)cc3)CC2)c1,n,n,n,n,n,n
CCOC(=O)C1=C(C)C(c2ccccc2OC)NC(=S)N1 (stereo not given),n,53,n,n,n,n
O=C(CSc1ccccc1C(=O)NCCCN1CCCC1=O)NCc1ccco1,n,n,n,n,n,n
CC(C)(C)C(=O)N1CCc2cc(-c3csc(N)n3)ccc21,n,n,n,n,n,n
CCN(CC)CCCN1C(=O)C(=O)/C(=C(/O)c2ccc3c(c2)OCCO3)C1c1ccc(C)o1 (stereo not given),x,n,x,n,n,n
O=C(c1ccc(Cl)cc1)N1CCCC(c2ccccc2)=N1,n,n,n,n,n,n
CCSc1nc2ccccc2n1C(=O)/C=C\c1ccc(OC)c(OC)c1,n,n,n,n,n,n
CCC(=O)Nc1ccccc1C(=O)OCC(=O)c1ccc2ccccc2c1,n,90,n,n,n,69
COc1ccc(-c2c(C#N)c(N)nc3c2c(=O)n(C)c(=O)n3C)cc1Cl,n,x,n,x,x,x
O=C(CCCc1nc(-c2ccccc2)no1)NCc1cccnc1,x,n,x,n,n,n
C=CCNC(=O)C1CCN(S(=O)(=O)CC)CC1,n,n,n,n,n,n
CN(C)c1ccc(CNC(=O)C2CCN(S(=O)(=O)c3ccc4c(c3)CCC(=O)N4)CC2)cc1,n,n,n,n,n,n
CCOc1ccc(N(CC(=O)NCC2CCCO2)S(=O)(=O)c2ccc(SC)cc2)cc1 (stereo not given),n,68,n,n,n,n
C(#Cc1ccccc1)CN1CCN(c2ccccn2)CC1,n,98,n,n,n,76
Cc1ccc2oc3c(c(=O)c2c1)C(c1cccc(Br)c1)N(Cc1ccco1)C3=O (stereo not given),n,n,n,n,n,n
O=C1CCC(=O)N1CCC(c1ccc(F)cc1)c1ccco1 (stereo not given),n,n,n,n,n,n
CCCCn1c(SCC(=O)NCc2cccs2)nc2c1c(=O)n(C)c(=O)n2C,n,n,n,n,n,n
CCC(C)NCCCCOc1ccc(C)cc1[N+](=O)[O-] (stereo not given),n,n,n,n,n,n
Cc1cc2c(cc1C)NC(c1c(C)n(C)n(-c3ccccc3)c1=O)C1=C(CC(C)(C)CC1=O)N2 (stereo not given),n,n,n,n,n,n
CC1=CCC2C(=O)N(c3ccc(Br)cc3C)C(=O)C2C1 (stereo not given),n,78,n,n,n,60
CC(C)(C)c1ccc(OCC(=O)NCc2ccco2)cc1,n,n,n,n,n,n
SMILES,sEH inh,CYP2C19 inh,sEH act,CYP2C19 activ,CYP2C9 act,CYP2C9 inhib
O=C(O)C1CC(=O)N(Cc2ccccc2)C1 (stereo not given),n,n,n,n,n,n
CC(=O)CC(c1ccc([N+](=O)[O-])cc1)c1c(O)c2ccccc2oc1=O (stereo not given),n,n,n,n,n,76
O=C(CSc1c2c(nc3cc(Cl)ccc13)CCCC2)NCc1ccco1,n,98,n,n,n,88
Cc1ccc(C(=O)CSc2nnc(-c3cccs3)n2C)o1,x,51,x,n,n,n
COc1ccc(Cl)cc1NC(=O)c1cnc2sccn2c1=O,x,n,x,n,2.1,n
CC(=O)Nc1ccc(S(=O)(=O)NC(CC(=O)NCCCN2CCOCC2)C(C)C)cc1 (stereo not given),n,n,n,n,n,n
CCOC(=O)c1[nH]c2ccc(Br)cc2c1NC(=O)CCN1CCC(C(=O)OCC)CC1,n,76,n,n,n,n
Cc1nc(N2CCN(c3ccccc3)CC2)c2c3c(sc2n1)CCC3,x,95,x,n,n,94
CCCC(c1nnnn1Cc1ccco1)N1CCC(C(N)=O)CC1 (stereo not given),n,n,n,n,n,n
Cc1cccc2cc(CN(Cc3ccco3)S(=O)(=O)c3ccc4c(c3)OCCO4)c(=O)[nH]c12,n,76.6,n,n,n,56.0
O=C(OCC(=O)N(C1CCCCC1)C1CCCCC1)c1cnccn1,x,54,x,n,n,n
C=CCSc1nnc(NC(=O)c2ccc(Cl)nc2)s1,n,n,n,n,n,n
N#Cc1cnn(CC2CCCCC2)c1N,x,n,x,n,n,n
CC1CCCN(C(=O)c2ccncc2)C1 (stereo not given),n,82.4,n,n,n,n
CC12CC(c3ccccc3O1)N(C(=O)c1ccc(Br)o1)C(=O)N2c1ccccc1 (stereo not given),n,n,n,n,n,62
Nc1nnnn1/N=C/c1cccc(O)c1,n,n,n,n,n,n
CCOc1ccccc1N(CC(=O)Nc1cccnc1)S(C)(=O)=O,n,n,n,n,n,n
COC(=O)N1CC(c2ccccc2)CC1=O (stereo not given),n,n,n,n,n,n
COCCCn1cc(C(=O)c2cc(OC)ccc2OCC(=O)Nc2cc(C)on2)cc(C#N)c1=O,n,50,n,n,n,57
CC(=O)c1c(C)cc(C)c(CSc2nnc(-c3ccco3)o2)c1C,n,n,n,n,n,51
CNS(=O)(=O)c1cnccc1N1CCN(c2cccc(C(F)(F)F)c2)CC1,n,77,n,n,n,n
COC(=O)CSC1=C(C#N)C(c2ccc3c(c2)OCO3)C2=C(CCCC2=O)N1 (stereo not given),n,74,n,n,n,86
Cc1ccc(S(=O)(=O)Nc2ccc(S(=O)(=O)N3CCCC3)cc2)cc1,n,68,n,n,n,98
COc1ccc(C(CNC(=O)C2CC(=O)N(Cc3ccc(C)cc3)C2)N(C)C)cc1 (stereo not given),x,n,x,n,n,n
COCCOC(=O)C1=C(C)N(Cc2ccccc2)C(=O)NC1c1cccc(OC)c1OC (stereo not given),n,99,n,n,n,90
SMILES,sEH inh,CYP2C19 inh,sEH act,CYP2C19 activ,CYP2C9 act,CYP2C9 inhib
COc1ccc(S(=O)(=O)N2CCCC2C(=O)Nc2ccc(C)cc2)cc1 (stereo not given),n,76,n,n,n,54
Cn1c(SCC(=O)NC(C)(C)C)nnc1-c1cccc(NC(=O)c2ccccc2F)c1,n,n,n,n,n,n
Cc1cc(C)n(C(C)n2nc(C)cc2C)n1,n,n,n,n,n,n
O=C(CSc1nnnn1-c1ccc(Cl)cc1)N1CCc2ccccc2C1,n,74,n,n,n,n
N#CC1=C(SCc2ccccc2)NC2=C(C(=O)CCC2)C1c1ccc2c(c1)OCO2 (stereo not given),x,n,x,n,n,n
CC(C)C1C(=O)NC(=S)N1S(=O)(=O)c1ccc(C(C)(C)C)cc1 (stereo not given),n,n,n,n,n,n
